PubChem BioAssay (EPA / NIEHS)
“And” between values parts separate entries of the source, which are not always exact repeats. Equal entries are not always repeated. Results filed as inconclusive are left out. Some compounds were tested as several samples or in several runs, with calls that do not always agree. The source made the active and inactive calls. Rule for the calls, unless noted: active = hit-call score of the fitted dose curve at least 0.9, where 1 is the maximum; inconclusive = response in the unintended direction; inactive = score below 0.9.

Key:
[1] = BSK_3C_VCAM1: BioMAP Diversity Plus: 3C Assay for Vascular cell adhesion molecule 1 (VCAM1) Biomarker Activity (AID 2282999; active = hit-call score of the fitted dose curve at least 0.9, where 1 is the maximum; inactive = score below 0.9); conditions: BioMAP 3C HUVEC, VCAM1 ELISA, cytokine-stimulated; actives raise or lower the signal
In short: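 Human umbilical vein endothelial cells (3C system), biomarker read by ELISA 24 h after dosing; bidirectional fit against DMSO baseline. Cytotoxicity tracked by SRB total-protein staining in parallel cultures at biomarker time.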

[2] = BSK_4H_Eotaxin3: BioMAP Diversity Plus: 4H Assay for Eotaxin 3 Biomarker Activity (AID 2283000; active = hit-call score of the fitted dose curve at least 0.9, where 1 is the maximum; inactive = score below 0.9); conditions: primary human endothelial cells (HUVEC); actives raise or lower the signal
In short: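 HUVEC, 24 h post-dose, ELISA for Eotaxin-3/CCL26. Gain or loss of signal fitted bidirectionally vs DMSO baseline.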

[3] = molecular target: human Peroxisome Proliferator-activated Receptor alpha (PPARa), PPARA (gene 5465) (UniProt Q07869); assay: ATG_PPARa_TRANS: Attagene TRANS-FACTORIAL HepG2 Assay for human Peroxisome Proliferator-activated Receptor alpha (PPARa) (AID 2283001);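 for AC50: potency for gain of reporter signal over DMSO so agonist or activator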
human Peroxisome Proliferator-activated Receptor alpha (PPARa), PPARA (gene 5465), sequence (Q07869 whole entry, looked up, the tested form may be a part): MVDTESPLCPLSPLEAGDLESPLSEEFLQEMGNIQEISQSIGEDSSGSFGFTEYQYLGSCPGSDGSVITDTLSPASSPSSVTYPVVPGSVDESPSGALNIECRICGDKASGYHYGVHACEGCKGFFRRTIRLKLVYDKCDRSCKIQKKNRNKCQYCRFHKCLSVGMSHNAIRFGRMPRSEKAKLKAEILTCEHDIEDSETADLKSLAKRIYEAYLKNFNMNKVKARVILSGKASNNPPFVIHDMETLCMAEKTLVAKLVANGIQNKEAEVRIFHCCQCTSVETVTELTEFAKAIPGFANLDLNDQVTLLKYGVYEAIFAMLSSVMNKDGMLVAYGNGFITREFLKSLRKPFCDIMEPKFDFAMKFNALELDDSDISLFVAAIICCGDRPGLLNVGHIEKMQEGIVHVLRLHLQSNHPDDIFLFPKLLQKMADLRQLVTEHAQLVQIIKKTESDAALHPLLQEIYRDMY
In short: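 HepG2 cells transiently transfected with multiplexed GAL4-UAS reporters driven by exogenous chimeric NR-Gal4 proteins; reporter mRNA measured after 24 h dosing. Read-out by RT-PCR, 6-FAM labelling, HpaI digestion and capillary electrophoresis; gain of signal versus DMSO.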

[4] = molecular target: human Peroxisome Proliferator-activated Receptor delta (PPARd), PPARD (gene 5467) (UniProt Q03181); assay: ATG_PPARd_TRANS: Attagene TRANS-FACTORIAL HepG2 Assay for human Peroxisome Proliferator-activated Receptor delta (PPARd) (AID 2283002)
human Peroxisome Proliferator-activated Receptor delta (PPARd), PPARD (gene 5467), sequence (Q03181 whole entry, looked up, the tested form may be a part): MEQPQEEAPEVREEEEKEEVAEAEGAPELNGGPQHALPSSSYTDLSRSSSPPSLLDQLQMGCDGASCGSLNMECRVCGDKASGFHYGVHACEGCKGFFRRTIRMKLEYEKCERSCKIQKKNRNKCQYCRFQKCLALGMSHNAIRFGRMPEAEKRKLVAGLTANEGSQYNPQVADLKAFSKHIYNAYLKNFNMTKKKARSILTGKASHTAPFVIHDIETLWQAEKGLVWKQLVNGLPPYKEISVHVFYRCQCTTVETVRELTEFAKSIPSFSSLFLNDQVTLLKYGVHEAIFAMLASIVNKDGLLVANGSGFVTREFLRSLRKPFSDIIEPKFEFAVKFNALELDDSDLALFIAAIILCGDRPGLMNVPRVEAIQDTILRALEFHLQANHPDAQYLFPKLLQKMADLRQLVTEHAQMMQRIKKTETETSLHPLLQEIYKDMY
In short: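 HepG2 cells transiently transfected with GAL4-UAS multiplexed reporter units driven by exogenous chimeric NR-GAL4 proteins; 24 h compound exposure. Reporter mRNA measured by RT-PCR, 6-FAM primer extension, HpaI digestion and capillary electrophoresis; gain of signal fitted relative to DMSO.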

[5] = read-out: Intercellular Adhesion Molecule 1 (ICAM1), ICAM1 (gene 3383); assay: BSK_3C_ICAM1: BioMAP Diversity Plus: 3C Assay for Intercellular Adhesion Molecule 1 (ICAM1) Biomarker Activity (AID 2283003; active = hit-call score of the fitted dose curve at least 0.9, where 1 is the maximum; inactive = score below 0.9); conditions: primary human endothelial cells (HUVEC); actives raise or lower the signal
In short: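 HUVEC primary cells stimulated under 3C conditions; ICAM1 measured by ELISA 24 h after compound dosing. Curves fitted bidirectionally against the DMSO baseline. Overt cytotoxicity checked by SRB staining of parallel cultures.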

[6] = BSK_3C_Proliferation: Cell Proliferation Assessment in the BioMAP Diversity Plus: 3C Assay (AID 2283006; active = hit-call score of the fitted dose curve at least 0.9, where 1 is the maximum; inactive = score below 0.9;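 for AC50: potency may reflect either rise or fall in cell number versus DMSO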); conditions: primary human endothelial cells (HUVEC)
In short: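 Subconfluent HUVEC (3C system) cultured with chemical; relative cell number read at 48 h by sulforhodamine B total-protein staining (0.1% SRB after 10% TCA fixation, 560 nm). Bidirectional fit relative to DMSO.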

[7] = molecular target: Nuclear receptor subfamily 1 group I member 2 (Homo sapiens) (UniProt O75469); assay: ATG_PXR_TRANS: Attagene TRANS-FACTORIAL HepG2 Assay for human Pregnane X Receptor (PXR) (AID 2283008)
Nuclear receptor subfamily 1 group I member 2 (Homo sapiens), sequence (O75469 whole entry, looked up, the tested form may be a part): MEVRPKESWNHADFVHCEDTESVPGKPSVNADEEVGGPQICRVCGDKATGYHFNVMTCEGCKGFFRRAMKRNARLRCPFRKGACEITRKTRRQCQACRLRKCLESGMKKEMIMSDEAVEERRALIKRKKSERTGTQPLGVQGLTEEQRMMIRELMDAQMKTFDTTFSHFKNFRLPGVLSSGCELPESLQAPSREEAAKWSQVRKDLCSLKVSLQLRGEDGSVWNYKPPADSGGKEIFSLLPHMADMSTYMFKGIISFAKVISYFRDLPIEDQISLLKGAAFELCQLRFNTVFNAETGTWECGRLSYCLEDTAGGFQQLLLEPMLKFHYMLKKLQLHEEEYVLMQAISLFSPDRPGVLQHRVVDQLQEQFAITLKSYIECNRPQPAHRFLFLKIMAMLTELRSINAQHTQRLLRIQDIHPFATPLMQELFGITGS
In short: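 Measures mRNA induction of a GAL4-UAS-driven reporter in human HepG2 cells transiently expressing PXR fused to Gal4, following 24 h treatment. DMSO served as negative control and baseline.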

[8] = molecular target: human Retinoic Acid Receptor gamma (RARg), RARG (gene 5916) (UniProt P13631); assay: ATG_RARg_TRANS: Attagene TRANS-FACTORIAL HepG2 Assay for human Retinoic Acid Receptor gamma (RARg) (AID 2283009);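 for AC50: AC50 is for reporter induction above DMSO meaning RARg activation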
human Retinoic Acid Receptor gamma (RARg), RARG (gene 5916), sequence (P13631 whole entry, looked up, the tested form may be a part): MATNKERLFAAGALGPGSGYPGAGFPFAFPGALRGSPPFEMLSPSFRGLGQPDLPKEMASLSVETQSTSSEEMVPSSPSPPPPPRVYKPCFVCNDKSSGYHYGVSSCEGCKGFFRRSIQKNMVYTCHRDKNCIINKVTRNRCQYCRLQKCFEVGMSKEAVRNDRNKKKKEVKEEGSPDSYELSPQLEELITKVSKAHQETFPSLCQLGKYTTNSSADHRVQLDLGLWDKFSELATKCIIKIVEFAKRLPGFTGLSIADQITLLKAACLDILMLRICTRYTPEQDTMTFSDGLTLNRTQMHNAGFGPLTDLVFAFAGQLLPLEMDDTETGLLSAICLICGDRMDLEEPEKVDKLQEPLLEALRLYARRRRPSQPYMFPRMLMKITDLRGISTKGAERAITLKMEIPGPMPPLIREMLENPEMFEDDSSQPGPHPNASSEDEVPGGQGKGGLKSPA
In short: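 HepG2 transiently transfected with GAL4-UAS reporter units and chimeric NR-Gal4 constructs; 24 h compound exposure. Reporter mRNA quantified by RT-PCR, FAM labeling, HpaI digestion and capillary electrophoresis; gain-of-signal versus DMSO.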

[9] = read-out: E-selectin (Homo sapiens) (UniProt P16581); assay: BSK_3C_Eselectin: BioMAP Diversity Plus: 3C Assay for Eselectin Biomarker Activity (AID 2283015; active = hit-call score of the fitted dose curve at least 0.9, where 1 is the maximum; inactive = score below 0.9); conditions: primary human endothelial cells (HUVEC); actives raise or lower the signal
In short: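 Primary human umbilical vein endothelial cells (3C system) were dosed with chemical and cell-surface E-selectin measured by ELISA 24 h later. Bidirectional curve fitting used DMSO as negative control and baseline.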

[10] = read-out: Interleukin-1 alpha (IL1a), IL1A (gene 3552); assay: BSK_BE3C_IL1a: BioMAP Diversity Plus: BE3C Assay for Interleukin-1 alpha (IL1a) Biomarker Activity (AID 2283016; active = hit-call score of the fitted dose curve at least 0.9, where 1 is the maximum; inactive = score below 0.9); conditions: primary human bronchial epithelial cells; actives raise or lower the signal
In short: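 Human primary bronchial epithelial cells, 24 h chemical exposure; IL-1a quantified by ELISA, fitted bidirectionally against DMSO. Cytotoxicity assessed in parallel by SRB total-protein staining at the time of measurement.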

[11] = read-out: Monocyte Chemoattractant Protein-1 (MCP1), CCL2 (gene 6347); assay: BSK_3C_MCP1: BioMAP Diversity Plus: 3C Assay for Monocyte Chemoattractant Protein-1 (MCP1) Biomarker Activity (AID 2283017; active = hit-call score of the fitted dose curve at least 0.9, where 1 is the maximum; inactive = score below 0.9); conditions: primary human endothelial cells (HUVEC); actives raise or lower the signal
In short: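 Primary human umbilical vein endothelial cells (3C system) were exposed to test chemical for 24 h, after which MCP-1 was quantified by ELISA. Activity was fitted bidirectionally against DMSO as negative control and baseline.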

[12] = read-out: Monocyte Chemoattractant Protein-1 (MCP1), CCL2 (gene 6347); assay: BSK_4H_MCP1: BioMAP Diversity Plus: 4H Assay for Monocyte Chemoattractant Protein-1 (MCP1) Biomarker Activity (AID 2283018; active = hit-call score of the fitted dose curve at least 0.9, where 1 is the maximum; inactive = score below 0.9); conditions: primary human endothelial cells (HUVEC); actives raise or lower the signal
In short: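 Human umbilical vein endothelial cells (4H system) exposed to chemicals for 24 h in 96-well format. MCP-1 measured by ELISA; bidirectional fitting against DMSO, with SRB total-protein staining in parallel cultures for cytotoxicity.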

[13] = molecular target: human RAR-related Orphan Receptor beta (RORb), RORB (gene 6096) (UniProt Q92753); assay: ATG_RORb_TRANS: Attagene TRANS-FACTORIAL HepG2 Assay for human RAR-related Orphan Receptor beta (RORb) (AID 2283010);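 for AC50: potency for increased reporter mRNA meaning activation of RORb-Gal4 chimera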
human RAR-related Orphan Receptor beta (RORb), RORB (gene 6096), sequence (Q92753 whole entry, looked up, the tested form may be a part): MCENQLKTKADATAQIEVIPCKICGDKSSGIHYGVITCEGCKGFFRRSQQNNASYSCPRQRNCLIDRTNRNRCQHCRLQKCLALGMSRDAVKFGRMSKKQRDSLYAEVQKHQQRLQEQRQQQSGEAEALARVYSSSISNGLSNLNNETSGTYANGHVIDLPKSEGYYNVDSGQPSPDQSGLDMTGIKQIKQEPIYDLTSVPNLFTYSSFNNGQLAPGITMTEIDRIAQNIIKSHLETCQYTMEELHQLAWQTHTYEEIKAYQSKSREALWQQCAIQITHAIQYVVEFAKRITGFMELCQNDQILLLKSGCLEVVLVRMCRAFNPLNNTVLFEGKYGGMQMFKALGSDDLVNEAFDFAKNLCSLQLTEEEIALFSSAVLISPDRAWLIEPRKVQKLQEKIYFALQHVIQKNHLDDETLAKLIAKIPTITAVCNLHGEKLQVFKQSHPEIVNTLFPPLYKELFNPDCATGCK
In short: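 HepG2 cells transiently transfected with GAL4-UAS reporter units expressing chimeric NR-Gal4 protein; reporter mRNA measured 24 h after dosing by RT-PCR, 6-FAM labelling and capillary electrophoresis. Gain-of-signal fitted relative to DMSO baseline.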

[14] = molecular target: Retinoic acid receptor RXR-alpha (Homo sapiens) (UniProt P19793); assay: ATG_RXRa_TRANS: Attagene TRANS-FACTORIAL HepG2 Assay for human Retinoid X Receptor alpha (RXRa) (AID 2283012)
Retinoic acid receptor RXR-alpha (Homo sapiens), sequence (P19793 whole entry, looked up, the tested form may be a part): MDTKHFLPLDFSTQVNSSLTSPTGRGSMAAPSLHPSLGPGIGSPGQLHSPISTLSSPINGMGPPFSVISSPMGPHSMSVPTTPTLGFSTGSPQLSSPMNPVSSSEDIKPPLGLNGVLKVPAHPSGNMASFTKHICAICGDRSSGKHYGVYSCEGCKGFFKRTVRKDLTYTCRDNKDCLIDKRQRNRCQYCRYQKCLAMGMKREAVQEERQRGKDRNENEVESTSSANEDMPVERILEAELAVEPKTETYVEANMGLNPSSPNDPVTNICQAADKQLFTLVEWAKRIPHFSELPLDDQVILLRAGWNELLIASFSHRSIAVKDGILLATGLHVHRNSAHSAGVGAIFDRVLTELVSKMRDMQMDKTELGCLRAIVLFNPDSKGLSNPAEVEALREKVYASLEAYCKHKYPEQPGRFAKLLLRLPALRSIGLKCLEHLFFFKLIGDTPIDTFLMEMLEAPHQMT
In short: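 HepG2 cells transiently transfected with GAL4-UAS reporter units and chimeric RXRa-Gal4 protein, treated 24 h. Reporter mRNA measured by RT-PCR, fluorescent labelling, HpaI digestion and capillary electrophoresis. Induction fitted against DMSO.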

[15] = molecular target: human Retinoid X Receptor beta (RXRb), RXRB (gene 6257) (UniProt P28702); assay: ATG_RXRb_TRANS: Attagene TRANS-FACTORIAL HepG2 Assay for human Retinoid X Receptor beta (RXRb) (AID 2283013)
human Retinoid X Receptor beta (RXRb), RXRB (gene 6257), sequence (P28702 whole entry, looked up, the tested form may be a part): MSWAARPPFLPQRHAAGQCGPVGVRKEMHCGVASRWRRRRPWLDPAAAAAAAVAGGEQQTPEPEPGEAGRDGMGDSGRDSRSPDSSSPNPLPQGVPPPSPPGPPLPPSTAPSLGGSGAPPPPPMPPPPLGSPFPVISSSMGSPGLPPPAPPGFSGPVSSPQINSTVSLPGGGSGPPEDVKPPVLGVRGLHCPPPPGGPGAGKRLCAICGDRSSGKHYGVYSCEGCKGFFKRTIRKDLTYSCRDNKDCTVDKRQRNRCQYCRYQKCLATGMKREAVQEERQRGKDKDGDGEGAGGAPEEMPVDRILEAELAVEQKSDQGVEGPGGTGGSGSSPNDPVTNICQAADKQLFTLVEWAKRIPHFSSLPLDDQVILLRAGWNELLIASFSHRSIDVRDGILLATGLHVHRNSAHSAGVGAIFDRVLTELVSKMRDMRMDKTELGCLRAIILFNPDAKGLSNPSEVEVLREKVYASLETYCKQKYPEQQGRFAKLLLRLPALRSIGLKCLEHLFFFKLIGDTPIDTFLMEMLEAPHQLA
In short: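 HepG2 cells were transiently transfected with multiplexed GAL4-UAS reporters and a chimeric RXRb-Gal4 construct, then exposed for 24 h. Reporter mRNA was quantified by RT-PCR, FAM labeling, HpaI digestion and capillary electrophoresis; gain of signal was scored against DMSO.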

[16] = molecular target: human Thyroid Receptor alpha (THRa1), THRA (gene 7067) (UniProt P10827); assay: ATG_THRa1_TRANS: Attagene TRANS-FACTORIAL HepG2 Assay for human Thyroid Receptor alpha (THRa1) (AID 2283014)
human Thyroid Receptor alpha (THRa1), THRA (gene 7067), sequence (P10827 whole entry, looked up, the tested form may be a part): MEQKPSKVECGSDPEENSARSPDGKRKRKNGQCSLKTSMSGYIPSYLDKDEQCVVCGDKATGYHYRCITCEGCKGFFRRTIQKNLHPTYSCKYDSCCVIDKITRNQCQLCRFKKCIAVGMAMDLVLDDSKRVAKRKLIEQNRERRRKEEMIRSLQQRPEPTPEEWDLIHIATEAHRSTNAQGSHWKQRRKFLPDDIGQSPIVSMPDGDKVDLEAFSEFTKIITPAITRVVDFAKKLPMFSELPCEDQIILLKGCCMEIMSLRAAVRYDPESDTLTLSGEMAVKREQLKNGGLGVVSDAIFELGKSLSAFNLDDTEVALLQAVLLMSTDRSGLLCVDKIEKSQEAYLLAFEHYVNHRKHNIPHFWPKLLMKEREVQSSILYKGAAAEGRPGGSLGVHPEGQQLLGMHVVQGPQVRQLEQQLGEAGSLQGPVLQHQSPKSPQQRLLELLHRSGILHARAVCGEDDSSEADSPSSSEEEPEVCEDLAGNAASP
In short: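 HepG2 cells transiently transfected with multiplexed GAL4-UAS reporter units for exogenous chimeric THRa1-Gal4; reporter mRNA measured 24 h after dosing by RT-PCR, 6-FAM labelling, HpaI digestion and capillary electrophoresis. Gain-of-signal fitted versus DMSO baseline.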

[17] = molecular target: human Retinoic Acid Receptor beta (RARb), RARB (gene 5915) (UniProt P10826); assay: ATG_RARb_TRANS: Attagene TRANS-FACTORIAL HepG2 Assay for human Retinoic Acid Receptor beta (AID 2283004)
In short: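 HepG2 cells transiently transfected with multiplexed GAL4-UAS reporter units expressing chimeric NR–Gal4 fusions; 24 h compound exposure. Reporter mRNA quantified by RT-PCR, 6-FAM labelling, HpaI digestion and capillary electrophoresis; gain-of-signal fitted against DMSO baseline.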

[18] = molecular target: Retinoic acid receptor alpha (Homo sapiens) (UniProt P10276); assay: ATG_RARa_TRANS: Attagene TRANS-FACTORIAL HepG2 Assay for human Retinoic Acid Receptor alpha (RARa) (AID 2283005)
In short: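 HepG2 transiently transfected with multiplex GAL4-UAS reporter units including a human RARa–GAL4 chimera; 24 h compound exposure. Reporter mRNA quantified by RT-PCR, 6-FAM labeling and capillary electrophoresis; gain of signal versus DMSO.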

[19] = molecular target: Peroxisome proliferator-activated receptor gamma (Homo sapiens) (UniProt P37231); assay: ATG_PPARg_TRANS: Attagene TRANS-FACTORIAL HepG2 Assay for human Peroxisome Proliferator-activated Receptor-gamma (PPARg) (AID 2283007)
Peroxisome proliferator-activated receptor gamma (Homo sapiens), sequence (P37231 whole entry, looked up, the tested form may be a part): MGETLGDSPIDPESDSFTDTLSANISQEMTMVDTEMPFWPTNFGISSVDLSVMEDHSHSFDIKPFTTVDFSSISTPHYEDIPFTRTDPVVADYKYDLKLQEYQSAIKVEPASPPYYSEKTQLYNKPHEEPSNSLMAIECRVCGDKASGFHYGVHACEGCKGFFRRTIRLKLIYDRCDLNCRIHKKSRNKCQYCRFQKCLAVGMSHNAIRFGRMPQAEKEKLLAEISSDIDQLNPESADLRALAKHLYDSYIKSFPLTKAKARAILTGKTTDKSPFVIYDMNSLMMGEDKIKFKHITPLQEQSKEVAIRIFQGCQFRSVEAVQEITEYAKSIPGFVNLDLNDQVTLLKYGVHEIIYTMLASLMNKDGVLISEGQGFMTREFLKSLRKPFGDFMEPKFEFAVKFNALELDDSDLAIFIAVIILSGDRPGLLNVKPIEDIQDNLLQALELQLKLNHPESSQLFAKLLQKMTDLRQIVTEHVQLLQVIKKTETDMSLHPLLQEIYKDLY
In short: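 After 24 h of chemical exposure, transfected HepG2 cells carrying PPARγ-Gal4 chimera reporter constructs are lysed for RNA. Reporter transcripts are measured by RT-PCR and capillary electrophoresis with fluorescent labelling, and gain of signal is fitted versus DMSO.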

Measured: AC50

E-selectin (Homo sapiens), sequence (P16581 whole entry, looked up): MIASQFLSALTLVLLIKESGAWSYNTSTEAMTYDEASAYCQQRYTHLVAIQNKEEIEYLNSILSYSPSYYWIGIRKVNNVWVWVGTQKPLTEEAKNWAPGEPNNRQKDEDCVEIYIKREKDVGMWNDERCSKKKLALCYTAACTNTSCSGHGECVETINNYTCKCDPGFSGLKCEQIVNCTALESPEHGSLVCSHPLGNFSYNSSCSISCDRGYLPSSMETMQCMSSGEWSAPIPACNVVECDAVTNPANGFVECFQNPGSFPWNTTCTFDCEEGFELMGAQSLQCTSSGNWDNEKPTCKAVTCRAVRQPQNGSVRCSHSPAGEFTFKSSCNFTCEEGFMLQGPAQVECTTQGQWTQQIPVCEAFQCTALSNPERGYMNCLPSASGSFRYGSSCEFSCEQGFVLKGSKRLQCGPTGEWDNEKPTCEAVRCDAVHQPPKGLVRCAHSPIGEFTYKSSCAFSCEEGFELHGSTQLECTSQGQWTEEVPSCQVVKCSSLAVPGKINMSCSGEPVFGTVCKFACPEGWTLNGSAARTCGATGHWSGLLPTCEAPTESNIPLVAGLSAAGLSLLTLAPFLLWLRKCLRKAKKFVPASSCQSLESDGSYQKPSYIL

CCCCCCCCC(=O)NCc1ccc(O)c(OC)c1
active: [6] 13.6 µM | [12] 3.97 µM
not listed: [13] | [14] | [15] | [16] | [17] | [18] | [19]
inactive: all other assays above

C[C@]12CCC(=O)C[C@@H]1CC[C@@H]1[C@@H]2CC[C@]2(C)[C@@H](O)CC[C@@H]12
inactive: [1] | [2] | [3] | [5] | [7] | [8] | [13] | [14] | [15] | [16] | [10] | [12]
active: [6] 18.3 µM | [7] 11.9 µM | [9] 18 µM | [11] 26.9 µM

CCC(C)(C)c1ccc(O)c(C(C)(C)CC)c1
active: [1] 11.5 µM | [2] 11.1 µM | [3] 55.2 µM | [4] 52 µM | [5] 12.4 µM | [6] 8.85 µM | [19] 33.4 µM | [7] 12.6 µM | [8] 27.4 µM | [13] 27.3 µM | [14] 33.4 µM | [15] 9.09 µM | [16] 45.8 µM | [9] 10.4 µM | [10] 32.5 µM | [11] 9.92 µM | [12] 11.1 µM
inactive: [17] | [18]

CCOC(=O)/C=C(C)/C=C/C[C@@H](C)CCCC(C)C
inactive: [4] | [14]
active: [1] 26.6 µM | [2] 30 µM | [3] 64.9 µM | [5] 30.2 µM | [6] 20 µM | [7] 5.32 µM | [15] 26.9 µM | [9] 26.5 µM | [10] 20 µM | [11] 31.2 µM | [12] 29.4 µM

COP(=S)(OC)Oc1c(Cl)cc(C)cc1Cl
inactive: [1] | [3] | [4] | [5] | [19] | [14] | [10]
active: [2] 5.75 µM | [6] 20 µM | [7] 6.51 µM | [15] 22 µM | [9] 29 µM | [11] 31.4 µM | [12] 3.97 µM

COP(=S)(OC)Oc1ccc(Sc2ccc(OP(=S)(OC)OC)cc2)cc1
active: [2] 20 µM | [3] 22.7 µM | [6] 15.7 µM | [19] 13.7 µM | [7] 4.45 µM | [9] 26.5 µM | [10] 7.5 µM | [11] 27.1 µM | [12] 11.8 µM
inactive: [1] | [4] | [5] | [8] | [14] | [15] | [16]

CC12CC1(C)C(=O)N(c1cc(Cl)cc(Cl)c1)C2=O (stereo unspecified)
active: [7] 2.03 µM and 4.13 µM and 2.07 µM
inactive: [1] | [2] | [3] | [4] | [5] | [6] | [7] | [13] | [14] | [15] | [16] | [9] | [10] | [11] | [12]
